The term AC50 denotes the concentration giving half of the maximal activity seen.

Here are results for 20 compounds from PubChem BioAssay (EPA / NIEHS).

Test [1] addresses rabbit Imidazoline 2 Central (I2C), CKB (gene 100009085) (UniProt P00567). The test can be described thus: NVS_ENZ_rabI2C: NovaScreen (NVS) Enzymatic Assay for rabbit Imidazoline 2 Central (I2C) (AID 2283228). A digest of the protocol: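 Rabbit brain membranes, cell-free; readout by filter-based scintillation counting 1.5 hours after dosing, loss of signal vs DMSO. Initial duplicate test at 25 uM, then concentration-response with 50 uM top concentration.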

For test [2], the target named is rat Constitutive Nitric Oxide Synthase (CNOS), Nos1 (gene 24598) (UniProt P29476). Put plainly: NVS_ENZ_rCNOS: NovaScreen (NVS) Enzymatic Assay for rat Constitutive Nitric Oxide Synthase (CNOS) (AID 2283236). The method, boiled down:
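Enzyme activity in rat brain membrane preparation, read 1 h after dosing by filter-based radiometric scintillation counting. Primary screen in duplicate at 25 uM; actives (e.g., ≥30% inhibition) then run in concentration-response up to 50 uM.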

The target in test [3] is rat Acetylcholinesterase (AChE), Ache (gene 83817) (UniProt P37136). The test can be described thus: NVS_ENZ_rAChE: NovaScreen (NVS) Enzymatic Assay for rat Acetylcholinesterase (AChE) (AID 2283233). The method, boiled down: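 Rat brain membrane acetylcholinesterase activity measured colorimetrically 0.33 h after compound addition, loss of signal relative to DMSO. Primary screen in duplicate at 25 uM; actives re-run as concentration-response with 50 uM top concentration.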

Test [4] deals with rat Catechol-O-Methyl Transferase (COMT), Comt (gene 24267) (UniProt P22734). Put plainly: NVS_ENZ_rCOMT: NovaScreen (NVS) Enzymatic Assay for rat Catechol-O-Methyl Transferase (COMT) (AID 2283235). The method, boiled down:
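Cell-free enzyme activity with protein extracted from rat dorsal striatum, measured by HPLC with absorbance detection. Compounds screened at 25 uM in duplicate; actives then run in concentration-response up to 50 uM, loss of signal versus DMSO.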

In test [5] the target is rat Monoamine Oxidase, MAO-B, Central (MAOBC), Maob (gene 25750) (UniProt P19643). Put plainly: NVS_ENZ_rMAOBC: NovaScreen (NVS) Enzymatic Assay for rat Monoamine Oxidase, MAO-B, Central (MAOBC) (AID 2283238). A digest of the protocol: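 Rat brain tissue extract served as the cell-free MAO-B source; enzyme activity was read by scintillation counting 1.17 hours after compound addition. Loss of signal versus DMSO baseline was fitted; primary single-concentration screen at 25 uM, follow-up concentration-response up to 50 uM.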

Test [6] has as its target human Vascular Endothelial Growth Factor Receptor 1 (VEGFR1), FLT1 (gene 2321) (UniProt P17948). The test can be described thus: NVS_ENZ_hVEGFR1: NovaScreen (NVS) Enzymatic Assay for human Vascular Endothelial Growth Factor Receptor 1 (VEGFR1) (AID 2283226). The method, boiled down: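 Cell-free assay of recombinant human VEGFR1 kinase with substrate, measured 1 h after dosing; fluorescence with electrophoretic mobility-shift separation of substrate and product, referenced to DMSO; primary screen at 25 uM in duplicate, actives then run in concentration series.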

Test [7] addresses sheep Cyclooxygenase-2 (Cox2), PTGS2 (gene 443460) (UniProt P79208). The test can be described thus: NVS_ENZ_oCOX2: NovaScreen (NVS) Enzymatic Assay for sheep Cyclooxygenase-2 (Cox2) (AID 2283231). The method, boiled down:
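Colorimetric absorbance read-out of COX activity, taken 0.66 hour post-dosing, using native protein from sheep placenta. Single-concentration duplicate screen (25 uM), then singleton concentration-response up to 50 uM for actives.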

For test [8], the target named is human Sirtuin 2 (SIRT2), SIRT2 (gene 22933) (UniProt Q8IXJ6). Put plainly: NVS_ENZ_hSIRT2: NovaScreen (NVS) Enzymatic Assay for human Sirtuin 2 (SIRT2) (AID 2283217). A digest of the protocol:
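Cell-free recombinant human SIRT2, fluorescent substrate with product separated by electrophoretic mobility shift, 1 hr. Screened in duplicate at 25 uM; hits rerun singly in concentration-response up to 50 uM, relative to DMSO.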

In test [9] the target is human Vascular Endothelial Growth Factor Receptor 2 (VEGFR2), KDR (gene 3791) (UniProt P35968). The test can be described thus: NVS_ENZ_hVEGFR2: NovaScreen (NVS) Enzymatic Assay for human Vascular Endothelial Growth Factor Receptor 2 (VEGFR2) (AID 2283230). A digest of the protocol:
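Cell-free recombinant VEGFR2 kinase, fluorescent substrate with electrophoretic mobility-shift separation; read 1 h after dosing. Screened at 25 uM in duplicate, hits to concentration-response up to 50 uM; loss-of-signal versus DMSO.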

For test [10], the target named is sheep Cyclooxygenase-1 (Cox1), PTGS1 (gene 443551) (UniProt P05979). Put plainly: NVS_ENZ_oCOX1: NovaScreen (NVS) Enzymatic Assay for sheep Cyclooxygenase-1 (Cox1) (AID 2283239).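 Note: actives reduce cyclooxygenase activity so potencies are for inhibitors.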 A digest of the protocol:
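Tested in duplicate at 25 uM, then in concentration series if active, against seminal vesicle extract from sheep. Enzyme activity was measured colorimetrically at 0.66 hour and normalised to DMSO.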

Test [11] relates to bovine Angiotensin II Receptor Type 2 (AT2), gene 407157. Put plainly: NVS_GPCR_bAT2: NovaScreen (NVS) G Protein-Coupled Receptor Assay for bovine Angiotensin II Receptor Type 2 (AT2) (AID 2283240). The method, boiled down: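 Radioligand displacement on bovine cerebellar membranes, 1 hour incubation, filter-based scintillation counting; loss of signal vs DMSO. Duplicate single-point screen at 25 uM, then concentration-response to 50 uM maximum.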

Test [12] addresses human Sirtuin 1 (SIRT1), SIRT1 (gene 23411) (UniProt Q96EB6). Put plainly: NVS_ENZ_hSIRT1: NovaScreen (NVS) Enzymatic Assay for human Sirtuin 1 (SIRT1) (AID 2283219). The method, boiled down:
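Cell-free recombinant SIRT1 with a fluorescent substrate; substrate and product separated by electrophoretic mobility shift and read by fluorescence intensity, 1 h after dosing. Primary screen at 25 uM in duplicate; hits re-run in concentration-response up to 50 uM, relative to DMSO.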

In test [13] the target is human Tyrosine Protein Kinase Receptor Tie-2 (Tie2), TEK (gene 7010) (UniProt Q02763). Put plainly: NVS_ENZ_hTie2: NovaScreen (NVS) Enzymatic Assay for human Tyrosine Protein Kinase Receptor Tie-2 (Tie2) (AID 2283225). A digest of the protocol: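 Recombinant human Tie2 kinase activity was read cell-free by fluorescence with electrophoretic mobility shift, 1 hour after dosing. The screen used 25 uM in duplicate, then concentration-response up to 50 uM. Signal loss was scored against DMSO.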

Test [14] addresses human Vascular Endothelial Growth Factor Receptor 3 (VEGFR3), FLT4 (gene 2324) (UniProt P35916). The test can be described thus: NVS_ENZ_hVEGFR3: NovaScreen (NVS) Enzymatic Assay for human Vascular Endothelial Growth Factor Receptor 3 (VEGFR3) (AID 2283229). The method, boiled down: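 Cell-free recombinant VEGFR3 kinase reaction with fluorescent substrate, read 1 h after dosing by electrophoretic mobility shift separation of substrate and product. Single-concentration duplicate screen at 25 uM, then concentration-response up to 50 uM; loss of activity versus DMSO.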

Molecules are shown by their SMILES. Results filed as inconclusive are left out. The source made the active and inactive calls. Rule for the calls: active = hit-call score of the fitted dose curve at least 0.9, where 1 is the maximum; inconclusive = response in the unintended direction; inactive = score below 0.9.

Chain of sheep Cyclooxygenase-2 (Cox2), PTGS2 (gene 443460) (P79208 whole entry, looked up): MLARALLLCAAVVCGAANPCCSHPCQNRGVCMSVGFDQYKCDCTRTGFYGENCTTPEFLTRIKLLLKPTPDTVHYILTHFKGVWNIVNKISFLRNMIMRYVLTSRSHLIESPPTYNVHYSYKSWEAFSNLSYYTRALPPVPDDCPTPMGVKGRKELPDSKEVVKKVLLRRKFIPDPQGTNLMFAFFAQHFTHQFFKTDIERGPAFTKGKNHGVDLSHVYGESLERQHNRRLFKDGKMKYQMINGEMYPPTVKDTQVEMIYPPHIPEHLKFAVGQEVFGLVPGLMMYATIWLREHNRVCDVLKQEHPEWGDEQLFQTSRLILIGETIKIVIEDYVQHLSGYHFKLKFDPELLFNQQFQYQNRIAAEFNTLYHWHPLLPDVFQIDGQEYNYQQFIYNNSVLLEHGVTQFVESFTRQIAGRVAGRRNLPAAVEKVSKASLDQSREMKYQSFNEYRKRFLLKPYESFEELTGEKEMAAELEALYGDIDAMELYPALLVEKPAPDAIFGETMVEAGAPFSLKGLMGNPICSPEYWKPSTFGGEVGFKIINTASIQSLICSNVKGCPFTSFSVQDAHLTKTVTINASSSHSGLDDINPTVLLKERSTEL
Chain of human Sirtuin 2 (SIRT2), SIRT2 (gene 22933) (Q8IXJ6 whole entry, looked up): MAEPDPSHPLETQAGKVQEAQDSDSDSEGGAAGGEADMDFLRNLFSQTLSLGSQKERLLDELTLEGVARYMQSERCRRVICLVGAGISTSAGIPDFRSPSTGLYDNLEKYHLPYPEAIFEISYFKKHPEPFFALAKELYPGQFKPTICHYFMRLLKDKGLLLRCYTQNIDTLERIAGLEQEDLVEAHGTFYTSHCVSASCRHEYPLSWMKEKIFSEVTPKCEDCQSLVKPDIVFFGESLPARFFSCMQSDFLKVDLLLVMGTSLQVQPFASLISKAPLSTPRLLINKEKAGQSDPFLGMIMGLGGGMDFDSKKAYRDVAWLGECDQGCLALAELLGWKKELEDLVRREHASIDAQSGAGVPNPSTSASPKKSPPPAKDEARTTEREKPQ
Chain of human Vascular Endothelial Growth Factor Receptor 2 (VEGFR2), KDR (gene 3791) (P35968 whole entry, looked up): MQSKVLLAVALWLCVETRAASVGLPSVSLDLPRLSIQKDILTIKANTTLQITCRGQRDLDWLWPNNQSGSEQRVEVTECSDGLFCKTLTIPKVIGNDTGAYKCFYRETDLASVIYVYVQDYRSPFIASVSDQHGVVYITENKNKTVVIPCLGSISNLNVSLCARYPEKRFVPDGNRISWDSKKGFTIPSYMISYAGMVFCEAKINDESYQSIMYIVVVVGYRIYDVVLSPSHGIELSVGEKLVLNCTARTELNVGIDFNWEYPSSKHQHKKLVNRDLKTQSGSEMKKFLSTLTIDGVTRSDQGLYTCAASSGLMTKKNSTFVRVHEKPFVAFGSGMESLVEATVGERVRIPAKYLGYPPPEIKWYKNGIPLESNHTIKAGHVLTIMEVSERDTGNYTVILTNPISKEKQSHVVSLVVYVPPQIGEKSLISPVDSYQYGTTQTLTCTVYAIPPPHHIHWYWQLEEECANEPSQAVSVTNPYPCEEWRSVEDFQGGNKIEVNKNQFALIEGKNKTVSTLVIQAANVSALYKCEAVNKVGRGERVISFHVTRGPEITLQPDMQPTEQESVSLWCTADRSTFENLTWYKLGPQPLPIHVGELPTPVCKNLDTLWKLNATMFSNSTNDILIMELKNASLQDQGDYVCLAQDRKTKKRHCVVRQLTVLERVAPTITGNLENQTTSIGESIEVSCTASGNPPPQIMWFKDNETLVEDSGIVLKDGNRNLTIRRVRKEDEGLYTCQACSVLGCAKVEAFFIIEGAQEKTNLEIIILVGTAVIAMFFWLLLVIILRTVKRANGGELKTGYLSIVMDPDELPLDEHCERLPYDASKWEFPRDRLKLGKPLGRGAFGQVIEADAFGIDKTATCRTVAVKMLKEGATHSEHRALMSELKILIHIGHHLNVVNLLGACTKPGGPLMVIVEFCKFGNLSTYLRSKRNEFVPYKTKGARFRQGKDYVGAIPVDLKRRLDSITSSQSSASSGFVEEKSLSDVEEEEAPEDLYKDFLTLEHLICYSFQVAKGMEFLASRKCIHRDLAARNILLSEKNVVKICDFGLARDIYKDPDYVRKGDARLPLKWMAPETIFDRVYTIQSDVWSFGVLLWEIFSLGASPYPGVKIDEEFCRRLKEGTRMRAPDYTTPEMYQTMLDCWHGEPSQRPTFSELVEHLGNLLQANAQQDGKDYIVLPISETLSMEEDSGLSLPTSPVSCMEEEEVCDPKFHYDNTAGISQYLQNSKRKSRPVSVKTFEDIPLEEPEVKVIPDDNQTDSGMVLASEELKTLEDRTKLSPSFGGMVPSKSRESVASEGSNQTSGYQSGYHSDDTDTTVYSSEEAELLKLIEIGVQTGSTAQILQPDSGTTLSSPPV
Chain of sheep Cyclooxygenase-1 (Cox1), PTGS1 (gene 443551) (P05979 whole entry, looked up): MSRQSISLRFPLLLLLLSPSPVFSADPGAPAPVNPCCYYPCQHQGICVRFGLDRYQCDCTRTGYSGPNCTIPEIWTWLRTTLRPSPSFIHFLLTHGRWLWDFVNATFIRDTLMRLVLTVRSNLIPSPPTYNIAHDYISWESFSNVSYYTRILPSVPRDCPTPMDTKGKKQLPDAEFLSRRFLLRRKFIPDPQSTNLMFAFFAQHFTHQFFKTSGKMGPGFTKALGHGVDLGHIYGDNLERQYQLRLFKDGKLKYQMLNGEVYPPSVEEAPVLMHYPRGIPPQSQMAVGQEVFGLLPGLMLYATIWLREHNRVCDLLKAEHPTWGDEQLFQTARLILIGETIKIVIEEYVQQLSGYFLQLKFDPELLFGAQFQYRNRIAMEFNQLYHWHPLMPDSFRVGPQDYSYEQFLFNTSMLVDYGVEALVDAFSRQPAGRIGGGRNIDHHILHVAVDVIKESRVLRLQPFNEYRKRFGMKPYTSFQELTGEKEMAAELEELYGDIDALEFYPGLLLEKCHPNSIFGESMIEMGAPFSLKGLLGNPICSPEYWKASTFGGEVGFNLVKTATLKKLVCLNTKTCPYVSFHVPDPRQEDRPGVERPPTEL
Chain of human Vascular Endothelial Growth Factor Receptor 1 (VEGFR1), FLT1 (gene 2321) (P17948 whole entry, looked up): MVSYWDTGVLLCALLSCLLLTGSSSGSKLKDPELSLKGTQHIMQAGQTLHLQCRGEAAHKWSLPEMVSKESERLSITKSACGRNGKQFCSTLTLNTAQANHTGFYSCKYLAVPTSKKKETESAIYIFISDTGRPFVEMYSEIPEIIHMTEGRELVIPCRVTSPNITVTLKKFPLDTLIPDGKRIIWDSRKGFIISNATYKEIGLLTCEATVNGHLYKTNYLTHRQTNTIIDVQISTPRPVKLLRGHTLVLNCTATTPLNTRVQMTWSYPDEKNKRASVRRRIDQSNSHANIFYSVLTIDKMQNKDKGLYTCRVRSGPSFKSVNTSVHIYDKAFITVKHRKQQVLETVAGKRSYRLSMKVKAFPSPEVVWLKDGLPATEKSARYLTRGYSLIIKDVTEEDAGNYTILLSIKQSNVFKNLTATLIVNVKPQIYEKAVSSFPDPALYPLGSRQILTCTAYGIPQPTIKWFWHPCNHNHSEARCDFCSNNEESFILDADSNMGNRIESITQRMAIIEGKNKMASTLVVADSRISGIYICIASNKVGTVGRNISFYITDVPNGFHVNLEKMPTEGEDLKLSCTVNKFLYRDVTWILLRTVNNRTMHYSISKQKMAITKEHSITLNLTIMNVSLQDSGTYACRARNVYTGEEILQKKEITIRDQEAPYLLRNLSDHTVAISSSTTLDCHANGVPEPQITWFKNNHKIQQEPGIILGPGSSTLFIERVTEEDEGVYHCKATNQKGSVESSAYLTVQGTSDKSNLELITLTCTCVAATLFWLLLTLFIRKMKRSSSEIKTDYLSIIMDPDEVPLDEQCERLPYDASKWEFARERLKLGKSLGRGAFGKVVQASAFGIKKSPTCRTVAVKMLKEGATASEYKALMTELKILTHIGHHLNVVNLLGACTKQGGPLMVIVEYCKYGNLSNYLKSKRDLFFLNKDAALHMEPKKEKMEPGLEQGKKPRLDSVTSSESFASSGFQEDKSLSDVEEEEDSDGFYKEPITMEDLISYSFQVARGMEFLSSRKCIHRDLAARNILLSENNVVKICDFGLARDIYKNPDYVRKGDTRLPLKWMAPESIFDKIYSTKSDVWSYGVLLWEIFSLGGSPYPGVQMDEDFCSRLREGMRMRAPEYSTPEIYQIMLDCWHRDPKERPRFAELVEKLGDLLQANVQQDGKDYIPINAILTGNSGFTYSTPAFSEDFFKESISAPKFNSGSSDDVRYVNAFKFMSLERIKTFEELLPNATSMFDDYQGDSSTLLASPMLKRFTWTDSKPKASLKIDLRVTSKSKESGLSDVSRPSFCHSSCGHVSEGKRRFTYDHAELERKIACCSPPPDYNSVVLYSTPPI
Chain of rat Catechol-O-Methyl Transferase (COMT), Comt (gene 24267) (P22734 whole entry, looked up): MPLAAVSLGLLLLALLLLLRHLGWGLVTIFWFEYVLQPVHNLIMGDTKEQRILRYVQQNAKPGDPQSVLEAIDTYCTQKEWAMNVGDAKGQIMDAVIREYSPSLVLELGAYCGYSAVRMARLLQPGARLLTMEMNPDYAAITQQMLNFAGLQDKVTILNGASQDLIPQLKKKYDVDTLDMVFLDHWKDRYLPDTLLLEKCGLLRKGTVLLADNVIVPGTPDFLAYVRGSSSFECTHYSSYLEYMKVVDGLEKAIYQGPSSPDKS
Chain of rabbit Imidazoline 2 Central (I2C), CKB (gene 100009085) (P00567 whole entry, looked up): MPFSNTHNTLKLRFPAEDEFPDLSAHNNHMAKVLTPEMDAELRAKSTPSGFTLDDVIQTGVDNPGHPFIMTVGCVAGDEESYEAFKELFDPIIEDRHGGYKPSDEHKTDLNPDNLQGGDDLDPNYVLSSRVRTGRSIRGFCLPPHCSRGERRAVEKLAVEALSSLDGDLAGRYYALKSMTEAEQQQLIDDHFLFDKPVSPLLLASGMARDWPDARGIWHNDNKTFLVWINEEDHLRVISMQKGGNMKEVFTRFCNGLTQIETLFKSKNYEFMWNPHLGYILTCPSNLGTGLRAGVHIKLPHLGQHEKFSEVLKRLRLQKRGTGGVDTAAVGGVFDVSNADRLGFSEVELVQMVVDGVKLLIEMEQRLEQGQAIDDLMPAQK

`CN(C)c1nc(=O)n(C2CCCCC2)c(=O)n1C`: the AC50 in test [1] was 9.76 µM (active). For the same compound, in [2], the compound was called inactive.

Turning to `C[C@]12CCC(=O)C=C1CC[C@@H]1[C@@H]2CC[C@]2(C)C(=O)CC[C@@H]12`, in [3], the concentration at half-maximal activity (AC50) was 24.4 µM (active). Consider `CCC(C)(CC)c1cc(NC(=O)c2c(OC)cccc2OC)on1`, for which, in [4], the call was inactive. Take `CCOCCOC(C)=O`: the compound was called inactive in test [5].

As for `CC(C)C(=O)OCC(C)(C)C(OC(=O)C(C)C)C(C)C` (stereo not given), the compound was called inactive in test [6]. On to `Clc1ccc(Cl)cc1`, for which, in test [7], the AC50 is 15.8 µM (active). With `CCCCCCOC(=O)c1ccccc1C(=O)OCCCCCC`, in test [8], the call was inactive. For `CCC(=O)O[C@H]1CC[C@H]2[C@@H]3CCC4=CC(=O)CC[C@]4(C)[C@H]3CC[C@]12C`, the compound was classed as inactive in test [7]. In the case of `CCC(C)c1cc([N+](=O)[O-])cc([N+](=O)[O-])c1O` (stereo not given), the call in [9] was inactive. Also, the AC50 in [4] is 1.1 µM (active). In the case of `CN(C)CCO`, the compound was called inactive in [2]. With `ClC1=C(Cl)[C@]2(Cl)[C@@H]3[C@@H]4C[C@@H]([C@H]5O[C@@H]45)[C@@H]3[C@@]1(Cl)C2(Cl)Cl`, the compound was called inactive in [6]. As to `ClC(Cl)=C(c1ccc(Cl)cc1)c1ccc(Cl)cc1`, the outcome in test [9] and in test [10] was inactive. For `CCNc1nc(NC(C)C)nc(SC)n1`, the compound was classed as inactive in [11].

As for `Cc1ccc(O)c(C)c1`, the AC50 in test [7] was 18.4 µM (active). `O=S(=O)(O)C(F)(F)C(F)(F)C(F)(F)C(F)(F)C(F)(F)C(F)(F)F`: the AC50 in [8] is 11.4 µM (active). In addition, the outcome in test [12], in test [13] and in [9] was inactive. Take `O=C(O)C(F)(F)C(F)(F)C(F)(F)C(F)(F)C(F)(F)F`: the outcome in test [14] was inactive. With `CCCCCCCCCC[N+](C)(C)CCCCCCCCCC`, the concentration at half-maximal activity (AC50) is 11.8 µM (active) in test [1] and 26 µM (active) in test [9]. Take `Cc1cccc(C)c1N`: the result in [7] was inactive. As for `Clc1ccc(C(c2ccccc2Cl)C(Cl)(Cl)Cl)cc1` (stereo not given), the result in [13], in [14], in [9] and in [10] was inactive. For the compound `Cc1cccc([N+](=O)[O-])c1`, in test [8], the compound was classed as inactive.
